For 40 molecules, Potency results are on record in PubChem BioAssay (NCATS).

Inconclusive results are not listed. Entries that show only a call come without a potency. Calls of active or inactive are those of the source. Calls follow the shape of the dose curve; as a rule, active = well fitted cell-killing curve with a large enough effect; inconclusive = small, poorly fitted or top-dose-only effect; inactive = flat fitted curve, though single readings scatter.
Potency is read from the fitted curve at half-maximal effect.

A short description of the assay: Cell Viability - LYMP2-026 (AID 989). Also: nearly all actives have a fitted effect of over 50% in size. The note with it: LYMP2-026 lymphoblastoid cell viability, qHTS; series mostly up to 92.2 µM. From the text: NIH Chemical Genomics Center [NCGC]
NIH Molecular Libraries Screening Centers Network [MLSCN]
National Institutes of Environmental Health Sciences [NIEHS]
National Toxicology Program [NTP]
We have developed a 1536-well cell-based assay for quantitative high throughput screening (qHTS) against a number of cell lines to determine in vitro cytotoxicity of small molecules. This particular assay uses a human lymphoblastoid cell line (LYMP2-026) purchased from Coriell Institute for Medical Research.
NCGC Assay Protocol Summary:
The CellTiter-Glo luminescent cell viability assay (Promega) is a homogeneous method to measure the number of viable cells in culture. The end point readout of this assay is based on quantitation of intracellular ATP, an indicator of metabolic activity, using the luciferase reaction. Luciferase catalyzes the oxidation of beetle Luciferin to oxyluciferin and light in the presence of ATP. The luminescent signal is proportional to amount of ATP present.
Using the CellTiter-Glo luminescent cell viability assay, the amount of cellular ATP was measured in the lymphoblastoid cell line with complete culture medium following compound treatment for 24 hours. The assay was performed in opaque white Kalypsys 1536-well plates. In the screen, tetraoctylammonium bromide was used as positive control. Library compounds were measured for their ability to cause acute toxicity in the cell line, as reflected by a decrease in intracellular ATP levels, in a concentration-dependent manner. […] AC50 values were determined from concentration-response data modeled with the standard Hill equation.
qHTS protocol for CellTiter Glo lymphoblastoid cellular assay
[Step] [Parameter] [Value] [Description]
1. Reagent; 5 uL; 2500 lymphoblastoid cells/well
2. Time; 5 hr; 37 C incubation
4. Controls; 23 nL; Tetraoctylammonium bromide 6.4pM to 92 uM
5. Time; 24 hr; 37 C incubation
6. Reagent; 5 uL; CellTiter Glo reagent
7. Time; 30 min; Room Temperature
8. Detection; Luminescence; Viewlux plate reader
Keywords: cell viability, cytotoxicity, lymphoblastoid cell line, luminescence, NTPHTS, NTPHTS_NCGC, NIEHS, DSSTox, MLSMR, MLSCN, NIH Roadmap, qHTS, NCGC
Background: qHTS replaces the single test concentration by a dilution series.
For `O=C1c2ccccc2C(=O)C1(O)O`, the Potency result is “inactive”.

`CCCCNCC`: the Potency entry was “inactive”.

For the molecule `O=[N+]([O-])c1cc(Cl)c(Cl)c(Cl)c1Cl`, the Potency entry was “inactive”.

Regarding `Cc1ccccc1OCC1CO1` (stereo not given), the Potency result was “inactive”.

With `C[Si](C)(C)Cl`, the Potency result was “inactive”.

With `CCc1ccc(C(c2ccc(CC)cc2)C(Cl)Cl)cc1`, the Potency entry is “inactive”.

Regarding `Oc1cc2c(cc1O)[C@H]1c3ccc(O)c(O)c3OC[C@@]1(O)C2`, the Potency is 39.8 µM (active).

With `Cc1c(N)cccc1Cl`, the Potency result is “inactive”.

As to `O=C(Cl)c1ccc([N+](=O)[O-])cc1`, the Potency result is “inactive”.

Regarding `CCCCCCc1ccc(-c2ccc(C#N)cc2)cc1`, the Potency result was “inactive”.

In the case of `c1ccc2ncccc2c1`, the Potency entry was “inactive”.

With `Nc1ccc(N)c(Cl)c1`, the Potency result is “inactive”.

Regarding `CC(C)S`, the Potency entry is “inactive”.

Turning to `C=CC(=O)CC`, the Potency entry was “inactive”.

Take `CCNC(=S)NCC`: the Potency entry was “inactive”.

With `C=CC(=O)OCCCCCCOC(=O)C=C`, the Potency is 39.8 µM (active).

In the case of `Cc1cccnc1`, the Potency result is “inactive”.

For `C=CC(C)(O)CCCC(C)CCCC(C)CCCC(C)C` (stereo not given), the Potency entry is “inactive”.

On to `O=C(O)c1ccc([N+](=O)[O-])cc1`, for which the Potency entry is “inactive”.

For the molecule `CC(=O)OCc1ccc2c(c1)OCO2`, the Potency entry is “inactive”.

Regarding `CC(C)COC(=O)COc1cc(Cl)c(Cl)cc1Cl`, the Potency result was “inactive”.

In the case of `CC/C=C/C/C=C/C/C=C/CCCCCCCC(=O)OCC`, the Potency was 50.1 µM (active).

As for `Cc1ccc(C(=O)O)cc1[N+](=O)[O-]`, the Potency result is “inactive”.

Turning to `CCCCC(CC)COP(=O)(OCC(CC)CCCC)OCC(CC)CCCC` (stereo not given), the Potency result is “inactive”.

Take `O=C=Nc1ccc(Cl)c(Cl)c1`: the Potency entry was “inactive”.

`O=C(OCc1ccccc1)c1ccccc1O`: the Potency result is “inactive”.

Turning to `CCN(CC)c1ccc(N)cc1`, the Potency result is “inactive”.

Regarding `CN(C)c1ccc(Cc2ccc(N(C)C)cc2)cc1`, the Potency result was “inactive”.

Take `CCCCCCCCOc1ccc(C(=O)O)cc1`: the Potency result is “inactive”.

On to `Clc1nc2ccccc2nc1Cl`, for which the Potency entry is “inactive”.

Regarding `CCCCCCN`, the Potency result was “inactive”.

For `CCCCC(CC)COCCCN` (stereo not given), the Potency entry is “inactive”.

Regarding `Oc1ccc2c(c1)OCO2`, the Potency entry was “inactive”.

Regarding `O=C1OC(=O)c2ccccc21`, the Potency entry was “inactive”.

Turning to `Nc1cnn([C@@H]2O[C@H](CO)[C@@H](O)[C@H]2O)c(=O)n1`, the Potency result was “inactive”.

As to `CCOC(=O)C1OC1c1ccccc1` (stereo not given), the Potency result was “inactive”.

Take `C=CC1CO1` (stereo not given): the Potency result is “inactive”.

With `Oc1cc(Cl)cc(Cl)c1Cl`, the Potency result is “inactive”.

In the case of `CCCCCCCCC1CO1` (stereo not given), the Potency result is “inactive”.

In the case of `Nc1cc(C(=O)O)c(O)c(S(=O)(=O)O)c1`, the Potency result is “inactive”.
